Assay in all cases: qHTS profiling for inhibitors of Plasmodium falciparum proliferation (AID 504749); further: nearly all actives have a fitted effect of over 60% in size
Common to all, as to conditions: P. falciparum in erythrocytes, SYBR Green DNA, 72 h; series mostly up to 28.7 µM
On the technique in general: Quantitative high-throughput screening tests each substance at several concentrations.

One assay deals with CP247. A digest of the protocol: (§1)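 Each compound contacts P. falciparum-infected red blood cells for 72 h at 37 C; lysis buffer (Tris, EDTA, saponin, Triton X, SYBR Green I) is added and fluorescence measured next morning; values normalized to controls.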
In a further assay the test system is CP250. Summed up: as §1
The test system of the next assay is CP252. Summed up: as §1
The next assay concerns CP256. A digest of the protocol:
as §1

A further assay relates to CP260. A digest of the protocol:
as §1

In another assay the test system is CP262. Summed up: as §1
Another assay deals with CP265. A digest of the protocol: as §1
The next assay concerns CP266. A digest of the protocol:
as §1

The subject of the next assay is CP268. A digest of the protocol:
as §1

Another assay deals with CP269. Summed up: as §1
Another assay deals with CP286. A digest of the protocol:
as §1

A further assay deals with CP291. A digest of the protocol:
as §1

For a further assay, the system named is CP297. A digest of the protocol:
as §1

In a further assay the test system is CP305. A digest of the protocol: as §1
The subject of another assay is CP315. Summed up: as §1
The next assay has as its system CP325. Summed up:
as §1

In a further assay the test system is CP329. A digest of the protocol: as §1
In the next assay the test system is CP335. Summed up: as §1
The subject of the next assay is DFO2036. Summed up:
as §1

A further assay deals with DIV14. Summed up:
as §1

Records with an inconclusive call do not appear. Active and inactive are the calls of the source. The call rests on the fitted dose curve; in most records, active means well fitted inhibition curve with a large enough effect; inconclusive means small, poorly fitted or top-dose-only effect; inactive means flat fitted curve, though single readings scatter.
Potency means the concentration at half of the fitted maximal effect.

For the compound `COC(=O)[C@@H](N)CCCN=C(N)N[N+](=O)[O-]`, the Potency entry in the assay with CP247, in the assay with CP250, with CP252, with CP256, in the assay with CP260 and with CP262 was “inactive” throughout. Also, the Potency entry in the assay on CP265, in the assay with CP268, in the assay on CP269, in the assay on CP286, in the assay with CP291 and with CP297 was “inactive” throughout. The Potency result with CP305, in the assay on CP315, in the assay on CP325, with CP329, with CP335 and in the assay with DFO2036 was “inactive” throughout. Also, the Potency result in the assay on DIV14 is “inactive”. The compound was classed as inactive in the assay on CP266.

With `Cc1ccc(Cl)c(O)c1`, the Potency result in the assay on CP247, in the assay on CP250, in the assay on CP252, in the assay on CP256, with CP260 and in the assay with CP262 was “inactive” in each case. The Potency result in the assay on CP265, with CP268, with CP269, with CP286, with CP291 and in the assay with CP297 was “inactive” throughout. The Potency result in the assay with CP305, in the assay on CP315, with CP325, with CP329, in the assay with CP335 and in the assay with DFO2036 was “inactive” each time. Moreover, in the assay with DIV14, the Potency entry was “inactive”. In addition, the call with CP266 was inactive.

In the case of `O=[N+]([O-])c1ccc([As](=O)(O)O)cc1`, the Potency is 7.08 µM (active) with CP250; 7.08 µM (active) in the assay on CP252; 10 µM (active) in the assay on CP256; 7.08 µM (active) in the assay on CP260; 8.49 µM (active) in the assay with CP262; 10 µM (active) in the assay with CP265. The Potency with CP268 is 13.5 µM (active); with CP269, 6.01 µM (active); with CP286 it was 7.94 µM (active); in the assay with CP291, 8.49 µM (active); with CP297, 10.7 µM (active); with CP305 it was 7.57 µM (active). Also, the Potency in the assay with CP315 is 12 µM (active); with CP325 it was 9.53 µM (active); in the assay with CP329 it was 12 µM (active); with CP335, 4.78 µM (active); in the assay with DFO2036 it was 5.01 µM (active); in the assay on DIV14, 10.7 µM (active).

On to `CCCCCCCCCCCCCCCC[N+](C)(C)C`, for which the Potency in the assay with CP250 is 8.91 µM (active); with CP260, 5.62 µM (active); in the assay with CP265, 11.2 µM (active); in the assay on CP268, 13.5 µM (active); in the assay on CP286, 5.01 µM (active); in the assay on CP291, 13.5 µM (active). Also, the Potency was 13.5 µM (active) with CP297; 12 µM (active) in the assay on CP325; 10.7 µM (active) in the assay with CP329; 8.49 µM (active) in the assay on CP335; 6.75 µM (active) with DIV14.

Consider `O=C(O)C(Cl)Cl`, for which the Potency entry with CP247, in the assay on CP250, with CP252, in the assay on CP256, in the assay with CP260 and with CP262 was “inactive” throughout. Also, the Potency result in the assay with CP265, with CP268, in the assay with CP269, in the assay on CP286, in the assay with CP291 and with CP297 was “inactive” throughout. For the same compound, the Potency result in the assay on CP305, in the assay with CP315, in the assay with CP325, in the assay with CP329, in the assay with CP335 and in the assay on DFO2036 was “inactive” throughout. For the same compound, the Potency result in the assay on DIV14 is “inactive”. Also, in the assay on CP266, the compound was classed as inactive.

In the case of `CC[N+]1(CCOC(=O)C(O)(c2ccccc2)c2ccccc2)CCCCC1`, the Potency result in the assay with CP250, with CP252, in the assay with CP260, with CP262, in the assay on CP265 and in the assay with CP268 was “inactive” in each case. For the same compound, the Potency entry in the assay on CP269, with CP286, with CP291, with CP297, in the assay on CP305 and in the assay on CP315 was “inactive” each time. The Potency entry with CP325, in the assay on CP329, in the assay on CP335, with DFO2036 and in the assay on DIV14 was “inactive” in each case. Further, the compound was called inactive with CP266.

As to `C#CC1(O)CCC2C3CCC4=CC(=O)CCC4(C)C3CCC21C` (stereo unspecified), the Potency result with CP247, in the assay with CP250, in the assay with CP252, with CP256, in the assay with CP260 and in the assay on CP262 was “inactive” each time. The Potency entry in the assay on CP265, with CP268, in the assay on CP269, in the assay on CP286, in the assay on CP291 and with CP297 was “inactive” each time. Further, the Potency entry in the assay with CP305, in the assay on CP315, with CP325, in the assay with CP329, in the assay on CP335 and in the assay with DFO2036 was “inactive” throughout. Besides, in the assay with DIV14, the Potency result was “inactive”. The compound was called inactive in the assay with CP266.

Regarding `NC(=O)CN1CC(O)CC1=O` (stereo unspecified), the Potency entry with CP247, in the assay on CP250, in the assay with CP252, in the assay with CP256, with CP260 and with CP262 was “inactive” throughout. Also, the Potency entry in the assay with CP265, in the assay on CP268, in the assay with CP269, in the assay with CP286, in the assay with CP291 and in the assay on CP297 was “inactive” each time. Besides, the Potency entry in the assay with CP305, in the assay with CP315, in the assay with CP325, in the assay with CP329, in the assay on CP335 and in the assay with DFO2036 was “inactive” each time. Moreover, the Potency result in the assay with DIV14 is “inactive”. Further, the call with CP266 was inactive.

On to `CC(=O)[O][Hg][c]1ccccc1`, for which the Potency was 5.62 µM (active) with CP247; 7.08 µM (active) in the assay on CP250; 8.91 µM (active) in the assay on CP252; 8.91 µM (active) in the assay with CP256; 3.98 µM (active) in the assay with CP260; 8.91 µM (active) in the assay with CP265. In addition, the Potency with CP268 was 4.78 µM (active); in the assay with CP269 it was 4.78 µM (active); in the assay with CP286, 3.55 µM (active); in the assay with CP291, 4.26 µM (active); in the assay with CP297, 13.5 µM (active); with CP305, 4.26 µM (active). For the same compound, the Potency in the assay on CP325 was 6.01 µM (active); in the assay with CP335, 5.36 µM (active); in the assay with DFO2036 it was 3.98 µM (active); in the assay on DIV14, 4.78 µM (active).

As for `c1ccc(C2(c3ccccc3)CC2C2=NCCN2)cc1` (stereo unspecified), the Potency entry in the assay on CP247, with CP250, in the assay with CP252, with CP262, in the assay with CP265 and in the assay with CP268 was “inactive” in each case. Moreover, the Potency entry in the assay with CP269, in the assay on CP291, with CP297, in the assay with CP305, with CP315 and with CP325 was “inactive” each time. Further, the Potency entry in the assay with CP329, with CP335 and in the assay on DFO2036 was “inactive” in each case.

`CC(C)NC(C)Cc1ccc(I)cc1` (stereo unspecified): the Potency entry in the assay with CP247, in the assay with CP250, in the assay on CP252, in the assay on CP256, in the assay on CP260 and in the assay on CP262 was “inactive” in each case. The Potency entry in the assay on CP265, in the assay with CP269, with CP286, with CP291, with CP305 and with CP315 was “inactive” in each case. Moreover, the Potency entry in the assay on CP325, with CP329 and in the assay on DFO2036 was “inactive” each time. For the same compound, the outcome in the assay on CP266 was inactive.

Turning to `COC(=O)c1cncn1C(C)c1ccccc1` (stereo unspecified), the Potency entry in the assay on CP262, in the assay with CP268, with CP269, in the assay on CP291, in the assay with CP297 and in the assay on CP305 was “inactive” throughout. In addition, the Potency entry in the assay on CP315, in the assay on CP325, in the assay on CP329, in the assay on CP335 and in the assay on DIV14 was “inactive” each time. The outcome in the assay with CP266 was inactive.

The record behind these values is PubChem BioAssay (NCATS).
